# Rows were chosen to be rich in hits. Some 8.7% of all compounds tested hit in one or more screens of this group.
# Sfp inh: Sfp phosphopantetheinyl transferase inhibition. Biochemical Sfp PPTase activity, qHTS. Q9F4F7. actives 3.5% (n = 310,000). Potency, µM, for the others: largest response in the series, negative = inhibition, hits mostly inhibitors;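 further: the enzyme is Sfp with the accession as filed and its product quenches rhodamine fluorescence; 0% = enzyme reaction without inhibitor and -100% = no enzyme wells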
#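 Buffer: 50 mM Hepes-Na pH 7.6, 10 mM MgCl2, 0.01% Nonidet P-40, 0.01% BSA. Enzyme 15 nM, pre-exposed to compound 15 min; substrates then added and fluorescence change tracked over 30 min.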
# ALOX12 inh: ALOX12 (human) lipoxygenase inhibition | P18054 | purified 12hLO, xylenol orange hydroperoxide absorbance | Potency, µM (top dose mostly 108 µM), for the others: at the highest dose activity change, negative = inhibition, most hits filed as inhibitors | actives 1.1% (n = 580,000) | AID 1671190; further: on the % scale 0 is the no-effect control and ±100 the full control effect
# Target sequence (P18054 whole entry, looked up): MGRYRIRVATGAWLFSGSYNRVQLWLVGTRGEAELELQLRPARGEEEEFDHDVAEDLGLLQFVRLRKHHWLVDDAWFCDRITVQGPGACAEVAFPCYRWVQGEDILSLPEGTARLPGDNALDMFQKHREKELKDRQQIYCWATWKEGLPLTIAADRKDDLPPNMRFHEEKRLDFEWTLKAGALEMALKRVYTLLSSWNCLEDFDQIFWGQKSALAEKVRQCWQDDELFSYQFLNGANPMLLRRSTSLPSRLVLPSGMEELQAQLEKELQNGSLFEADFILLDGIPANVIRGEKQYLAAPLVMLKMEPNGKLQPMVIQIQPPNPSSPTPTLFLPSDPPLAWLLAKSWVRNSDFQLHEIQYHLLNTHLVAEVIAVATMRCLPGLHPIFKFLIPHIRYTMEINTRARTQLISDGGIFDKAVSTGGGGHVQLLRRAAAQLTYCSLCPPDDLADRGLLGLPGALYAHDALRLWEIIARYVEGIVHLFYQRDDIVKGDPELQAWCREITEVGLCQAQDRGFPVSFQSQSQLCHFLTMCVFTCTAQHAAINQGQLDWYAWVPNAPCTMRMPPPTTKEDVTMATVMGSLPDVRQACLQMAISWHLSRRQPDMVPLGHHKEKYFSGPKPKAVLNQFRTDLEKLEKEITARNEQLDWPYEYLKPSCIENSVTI
#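 Purified human 12hLO (150 nM final) in 25 mM Hepes, 0.01% Triton X-100, pH 7.0 was preincubated 15 min at room temperature with compound. Then 40 uM arachidonic acid was added, 30 min. Hydroperoxide was read by Fe-XO absorbance ratio 573/405 nm.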
# G9a inh: blocks human histone lysine methyltransferase G9a. Q96KQ7. G9a H3K9 monomethylation, AlphaScreen, 2 h. Potency, µM (doses to about 102 µM), for inactives: at the top dose activity, negative = inhibition, actives largely listed as inhibitors. actives 8.8% (n = 350,000). AID 504332; further: on the % scale 0 is the no-effect control and ±100 the full control effect; nearly all actives have a fitted effect of over 75% in size
#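 Readings reflect AlphaScreen signal from monomethyl-H3K9 antibody detection. HMT at 20 nM; substrate b-H3K9 500 nM; cofactor SAM 20 uM; 2 h RT reaction; compounds tested as titrations in qHTS with 15 min preincubation.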
# BAZ2B block: inhibitors of human BAZ2B bromodomain; actives 4.4% (n = 360,000); AlphaScreen BAZ2B-H3K14Ac peptide displacement; AID 504333; Potency, µM (highest dose often 114 µM), without a hit: at the top dose activity change, negative = inhibition, usual class: inhibitors; Q9UIF8; further: on the % scale 0 is the no-effect control and ±100 the full control effect; nearly all actives have a fitted effect of over 60% in size
#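 AlphaScreen luminescence quantifies BAZ2B engagement of H3K14Ac peptide; the protein and biotinylated peptide are both at 50 nM final, buffer PBS pH 7.4 with 0.01% Tween-20, all steps at room temperature.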
# JMJD2A Tudor: JMJD2A Tudor domain (human) inhibition | O75164 | AlphaScreen JMJD2A-Tudor / H3K4me3 peptide binding | Potency, µM (titrated, usually from 114 µM), inactives show at the highest dose activity change, negative = inhibition, hits mostly inhibitors | actives 4.4% (n = 390,000) | AID 504339; further: on the % scale 0 is the no-effect control and ±100 the full control effect; nearly all actives have a fitted effect of over 50% in size
# HP1b binding inh: blocks HP1-beta chromodomain binding to methylated histone tails; actives 0.56% (n = 390,000); P83916; Potency, µM (doses to about 114 µM), without a hit: top-dose activity change, negative = inhibition, actives largely listed as inhibitors; AlphaScreen HP1-beta / biotin-H3K9me3 peptide binding; further: nearly all actives have a fitted effect of over 70% in size
#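 AlphaScreen: HP1-beta (50 nM) preformed 30 min with biotin-H3(1-18)K9me3 peptide (50 nM) in PBS pH 7.4, 0.01% Tween-20. Compound added for 30 min at RT, then streptavidin donor/nickel chelate acceptor beads (10 ug/mL) for 30 min.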
# An asterisk follows results filed as active; ? = inconclusive; · = no result given; ! = a repeat was not active; [ ] = another dose, or the depositor's remark. The call rests on the fitted dose curve; in most records, active means well fitted curve in the direction sought with a large enough effect; inconclusive means small, poorly fitted or top-dose-only effect, or another doubt; inactive means no such curve, though single readings can be large; an effect the other way counts as inactive or inconclusive. Potency means the concentration at half of the fitted maximal effect.
SMILES,Sfp inh,ALOX12 inh,G9a inh,BAZ2B block,JMJD2A Tudor,HP1b binding inh
N#CC(C#N)=NNc1ccc([N+](=O)[O-])cc1,9%,?,32µM*,40µM*,?,?
S=C(S)N1CCCC1,5.6µM*,?,0.71µM*,12%,-13%,11%
C[N+]1(CC(O)c2ccccc2)CCCCCC1 (stereo not given),13%,?,50µM*,79µM*,-4%,9%
Cc1cccnc1-n1c(-c2ccco2)nc2ccccc2c1=O,0%,0%,50µM*,-6%,13%,22%
COc1cc(OC)c(OC)cc1/C=C1\C(=O)NC(=O)N(Cc2ccccc2)C1=O,-14%,?,?,-28%,-7%,17%
CC(=O)[O][Hg][c]1ccccc1,0.18µM*,·,?,·,·,·
CCN1/C(=C\C=C\C2=[N+](CC)c3ccccc3C2(C)C)C(C)(C)c2ccccc21,?,·,?,11µM*,?,?
Cc1ccccc1OCCN=Cc1c(O)n(C)c(=O)n(C)c1=O,2%,-9%,14%,-23%,-20%,19%
COc1ccccc1N1CCN(C(=O)[C@H]2CN3CCC2C[C@@H]3Cn2cc(-c3ccccc3)nn2)CC1 (stereo not given in full),·,38%,·,·,·,·
CC(=O)OCC1=C(C(=O)O)N2C(=O)C(NC(=O)CCCC(N)C(=O)O)C2SC1 (stereo not given),-11%,·,8%[2.33 µM],·,·,·
CCN1CCN(C(=O)Cc2ccccc2OC)CC1,16%,0%,-4%,-25%,-8%,34%
COc1ccc(C(=O)N2CCC3(CC2)OCCO3)cc1,5%,11%,·,12%,-1%,26%
CCOc1ccc(-n2c(-c3cccs3)nc3ccccc3c2=O)cc1,3%,-21%,10%[0.501 µM],2%,-8%,37%
CC(=O)CC(c1ccccc1[N+](=O)[O-])c1c(O)c2ccccc2oc1=O (stereo not given),20%,-56%,50µM*,-19%,-8%,30%
COP(=S)(OC)Oc1ccc(S(=O)(=O)N(C)C)cc1,35µM*,11µM*!,10µM*,·,·,·
Oc1ccc(/C=N/NP(=S)(c2ccccc2)c2ccccc2)cc1O,-11%,32µM*,?,?,?,?
CN1Cc2ccccc2-n2ccnc2C12CCN(C(=O)c1cccc(C(F)(F)F)c1)CC2,·,14%,·,·,·,·
COc1ccc(CC(=O)NC(=S)NNC(=O)COc2c(C)cccc2C)cc1,2%,?,1.1µM*,8%,16µM*,?
CN(C)c1ccc(Cc2ccc(N(C)C)cc2)cc1,·,-29%,·,·,25µM*,20µM*
O=[S+]1([O-])NC2(CCN(Cc3ccccn3)C2)COc2ccncc21 (stereo not given),·,31%,·,·,·,·
CN1C[C@H](C(=O)N[C@@]2(C)O[C@@]3(O)C4CCCN4C(=O)C(Cc4ccccc4)N3C2=O)C[C@H]2c3cccc4[nH]cc(c34)C[C@H]21 (stereo not given in full),8%,·,-9%[2.33 µM],·,·,·
O=C(CN1CCOCC1)c1cccc2ccccc12,40µM*,?,3.2µM*,50µM*,7.9µM*,-26%
COc1ccc(OCC(=O)N2CCN(C(C)C)CC2)cc1,-19%,-14%,10µM*,56µM*,1.4µM*,?
CCN(CC)c1ncnc2c1ncn2[C@@H]1O[C@H](COP(=O)(O)OP(=O)(O)C(Br)(Br)P(=O)(O)O)[C@@H](O)[C@H]1O,·,·,30µM*!,·,·,·
COc1ccc(C=C2C(=O)N(C)C(=O)N(C)C2=O)cc1CSc1ccccn1,45µM*,?,45µM*,-23%,?,40%
COc1cc2c(cc1CCc1ccccc1)N([S+](=O)([O-])c1ccc3c(c1)CCO3)CC21CCN(C(C)=O)CC1,·,-9%,·,·,·,·
COc1cc(OC)cc(C(=O)Nc2ccc(Br)cc2C(=O)c2ccccc2)c1,35µM*,11%,17%[59 µM],-3%,-21%,10%
Fc1ccc(CNCCc2c[nH]c3ccccc23)cc1,2%,0%,?,?,?,26%

# Screening data: PubChem BioAssay, National Center for Advancing Translational Sciences (NCATS)
